Shown are actives, neighbours in structure and some others; about 2.5% of the full set was active somewhere.
D2 ag-1 = activates the human D2 dopamine receptor; activation, % (test concentration not listed); actives 0.084% (n = 360,000); AID 624465; DiscoveRx PathHunter D2 beta-arrestin, luminescence, 90 min; 100% = 57 uM dopamine signal; in the data active = activation above about 40%; inconclusive = between about 15% and that limit
Target sequence (P14416 whole entry, looked up): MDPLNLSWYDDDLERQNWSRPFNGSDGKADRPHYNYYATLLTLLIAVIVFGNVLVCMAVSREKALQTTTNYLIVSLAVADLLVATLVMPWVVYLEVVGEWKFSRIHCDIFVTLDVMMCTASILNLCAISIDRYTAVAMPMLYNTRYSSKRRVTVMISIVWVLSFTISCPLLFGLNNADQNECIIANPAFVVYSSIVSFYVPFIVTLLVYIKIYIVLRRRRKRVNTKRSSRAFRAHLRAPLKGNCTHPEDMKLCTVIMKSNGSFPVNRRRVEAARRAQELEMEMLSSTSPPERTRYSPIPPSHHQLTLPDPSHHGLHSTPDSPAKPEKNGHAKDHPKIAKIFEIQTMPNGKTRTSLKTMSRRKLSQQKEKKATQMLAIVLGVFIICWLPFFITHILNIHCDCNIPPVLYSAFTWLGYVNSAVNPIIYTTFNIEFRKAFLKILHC
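DiscoveRx PathHunter D2 beta-arrestin cells (2,100/well) attached overnight, then compound-stimulated 90 min at 37 C in HBSS/10 mM HEPES/0.1% Tween-20 buffer; beta-galactosidase complementation read by luminescence after 1 h at ambient temperature. Dopamine 57 uM final (EC100) as control.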
Apoferritin bind = candidate novel general anesthetic via apoferritin binding | actives 0.074% (n = 350,000) | Potency, µM (highest dose often 77.5 µM), actives largely listed as inhibitors | P02791 | apoferritin/1-aminoanthracene competitive binding, fluorescence; active = well fitted inhibition curve with a large enough effect; inconclusive = small, poorly fitted or top-dose-only effect; inactive = no such curve, though single readings can be large or run the other way; also: nearly all actives have a fitted effect of over 20% in size
Target sequence (P02791 2-175 limits assumed): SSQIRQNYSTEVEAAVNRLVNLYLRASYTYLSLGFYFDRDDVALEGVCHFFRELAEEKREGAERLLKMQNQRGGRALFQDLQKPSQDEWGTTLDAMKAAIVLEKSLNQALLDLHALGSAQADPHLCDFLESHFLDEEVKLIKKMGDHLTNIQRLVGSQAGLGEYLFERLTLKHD
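Concentration-response curves derived by four-parameter Hill fitting of normalized fluorescence, where compounds displaced 1-AMA from 10 uM horse apoferritin following a brief 10 min room-temperature incubation; propofol titration acted as positive control.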
D2 PAM-1 = positive allosteric modulators of human D2 dopamine receptor; P14416; HEK293 T-REx D2, calcium flux, EC20 dopamine potentiation; potentiation, % at 10 µM; actives 0.34% (n = 340,000); AID 485347;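 active = potentiation over 3 SD above the plate norm, cut at about 30% in these data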
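Tetracycline-induced HEK293 T-REx cells force-coupled to calcium signalling expressed D2; compounds were pin-added after a 10 s baseline, read kinetically 180 s, then an EC20 dopamine challenge followed with a further 180 s calcium read.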
D2 ag-2 = D2 dopamine receptor (human) agonism | P14416 | HEK293 T-REx D2 cells, calcium flux agonist mode | activation, % at 2 µM | actives 0.53% (n = 340,000);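 active = activation over 3 SD above normal in the single-dose calcium agonist read, cut at about 30% in these data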
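Agonism scored from kinetic calcium signal (1 read/sec, 180 s) following compound pin transfer, after a 10 s baseline. Cells: HEK293 Trex line expressing inducible D2 receptor coupled to calcium, dye-loaded after overnight culture at 30 C.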
D2 antag = antagonists of human D2 dopamine receptor | AID 485344 | P14416 | actives 2% (n = 340,000) | HEK293 TREx D2 cells, calcium flux, dopamine EC80 | inhibition, % at 10 µM; in the data active = inhibition above about 30%; inactive = below that, where a call was filed
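Calcium mobilization kinetics were recorded at 1 s intervals in tetracycline-induced HEK293 T-REx D2 cells, first for 180 s after compound addition and then 180 s after EC80 dopamine.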
D2 PAM-2 = positive allosteric modulators of human D2 dopamine receptor; DiscoveRx D2 beta-arrestin cells, luminescence, 90 min; 100% = 57 uM dopamine signal; potentiation, % (no concentration beside the values); actives 0.23% (n = 360,000); P14416; in the data active = potentiation above about 50%; inconclusive = mostly about 30% to 49%
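PathHunter D2 cells, attached overnight at 37 deg C, received compound in DMSO plus dopamine at EC20 (50 nM final) for 90 min at 37 deg C. Beta-arrestin recruitment was read as luminescence after 1 h with detection reagent at ambient temperature.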
Each line names hits and unclear results; the compound was inactive in the other large screens; ! = repeats disagree.

COC(=O)C1=CO[C@@H](O[C@@H]2O[C@H](CO)[C@@H](O)[C@H](O)[C@H]2O)C2C(CO)=CCC12 (stereo partly specified)	none (no result: D2 PAM-1, D2 ag-2, D2 antag)
COc1ccccc1N1CCN(Cc2nc(-c3ccc(F)cc3)oc2C)CC1	D2 antag 80.0
Cc1ccc(C)c(N2CCN(C(=O)CN3C(=S)NC(C)(C)CC3C)CC2)c1 (stereo unspecified)	D2 antag 41
COc1ccccc1NC(=O)c1cc2c(CO)cnc(C)c2oc1=Nc1cccc(C(N)=O)c1	none
CCCc1nc2ccc(NC(=O)c3ccco3)cc2c(=O)n1Cc1ccccc1Cl	none
O=C(Nc1ccc2c(c1)C(=O)OC2)c1ccc(C(F)(F)F)cc1	D2 antag 33.7
C/C(CC(=O)Nc1ccc(Cl)cc1Cl)=N\NC(=O)C(=O)NCCO	none
O=C(CNC(=O)c1ccc(Cl)cc1Cl)OCC(=O)c1ccc2c(c1)OCCO2	Apoferritin bind 14.1µM
O=C(Cn1cc2c(n1)CCCC2)NCC1CCCO1 (stereo unspecified)	none
COCCN(C(=O)CCC(=O)Nc1cc(C)on1)C(C(=O)NC(C)(C)C)c1ccc(OC)cc1 (stereo unspecified)	none
On1c(-c2ccco2)nc2c1CCc1nonc1-2	none
CN(C)C(=O)CCc1ccc2c3c([nH]c2c1)[C@]1(CCc2ccccc2)[C@@H](C(=O)N2CCCCC2)C[C@H](CC(=O)NCc2ccco2)C(=O)N1CC3	none (no result: Apoferritin bind, D2 PAM-1, D2 ag-2, D2 antag, D2 PAM-2)
COC(=O)Cc1ccc(NC(=S)N2CCN(c3ccc(OC)cc3)CC2)cc1	none
CCC(C)n1c(SCC(=O)NC2CCCC2)nc2ccccc2c1=O (stereo unspecified)	none (no result: Apoferritin bind)
Cc1nn(Cc2ccc([N+](=O)[O-])cc2)c(=O)n1-c1cccc(Cl)c1	D2 antag 32.5
O=C(Nc1ccncc1)c1ccc2c(c1)S(=O)(=O)c1ccccc1C2=O	none
Cc1ccc(-n2nc3c(c2NC(=O)c2ccco2)CS(=O)C3)c(C)c1 (stereo unspecified)	D2 antag 33 (no result: Apoferritin bind)
CCc1nc(N2CCC3(CC2)OCCO3)c2nnn(Cc3ccccc3Cl)c2n1	D2 PAM-1 34
CCOc1ccccc1NC(=O)COC(=O)Cc1cccs1	none
COc1ccc(S(=O)(=O)NCC2CCCN(C(=O)c3ccco3)C2)cc1 (stereo unspecified)	D2 antag 32
Cc1cccc(CNC(=O)Cn2ccc3cc(S(=O)(=O)N4CCCCCC4)ccc32)c1	none
COCCNC(=O)c1cnn2c1NC(c1ccco1)CC2C(F)(F)F (stereo unspecified)	none
CCOC(=O)c1ccc[n+](CC(=O)Nc2cc(C(F)(F)F)ccc2Cl)c1	D2 antag 52.5
O=C(Nc1nc2ccccc2s1)c1cccc(S(=O)(=O)N2CCc3ccccc32)c1	none (no result: D2 PAM-1, D2 ag-2, D2 antag)
CCc1ccc(NC(=O)C/C(C)=N/NC(=O)COc2ccccc2C)cc1	D2 antag 40
COc1cccc(CN=c2c([N+](=O)[O-])nn(-c3ccccc3C)n2O)c1	D2 PAM-2 inconclusive
Cc1cccc2cc(CN(Cc3cccs3)C3(c4nnnn4C4CCCC4)CCCC3)c(=O)[nH]c12	D2 antag 77.5
O=c1cc(COc2ncnc3c(Cl)cc(Cl)cc23)nc2sccn12	none
O=C1CC(N2CCC(O)(c3ccc(Cl)cc3)CC2)C(=O)N1 (stereo unspecified)	D2 antag 31.3
c1coc(CN=C2NC(=NCc3ccco3)c3ccccc32)c1	Apoferritin bind inconclusive
CC(C)(C)c1ccc(OCCC(=O)NC2=NCCS2)cc1	Apoferritin bind 13µM
CCOc1ccc(C(=O)NC2CC3CCCC(C2)N3Cc2ccccc2)cc1 (stereo unspecified)	none (no result: D2 PAM-1, D2 ag-2, D2 antag)
Nc1cc(Cl)ccc1C(=O)OCC(=O)NC(=O)NCc1ccccc1	none
CCn1c(COc2ccccc2)nnc1SCC(=O)Nc1cc(OC)ccc1OC	none (no result: D2 PAM-1, D2 ag-2, D2 antag)
CN(C)c1ccnc(Oc2ccc(Cl)cc2)c1C#N	D2 PAM-1 42.0
CC(C)(C)NC(=O)CSc1nncn1NCc1c(Cl)cccc1Cl	none
COc1ccc(/C=C/c2ccncc2)c2ccccc12	D2 antag 44.6
O=C(NC1CCCCC1)c1ccc2c(c1)OCCO2	none
C=C1CCN([C@@H](Cc2ccccc2)C(=O)NCc2ccccc2)S(=O)(=O)c2ccccc21	none (no result: Apoferritin bind, D2 PAM-1, D2 ag-2, D2 antag)
Cc1cccc(OCC(=O)Nc2ccc3nc(C)sc3c2)c1	D2 PAM-1 33.6
CCCNC(=O)CSc1nc2ccc(OCC)cc2s1	D2 antag 35
CCOC(=O)CC1=C(C(=O)OCC)C(c2cccnc2)C(C#N)=C(N)O1 (stereo unspecified)	none
Cc1nc2nc(SCC(=O)c3cccc([N+](=O)[O-])c3)[nH]c2cc1Br	D2 antag 38
COc1ccc(NC(=S)N2CCN(c3ccccn3)CC2)cc1	none
Cc1cc(C)n(-c2nc(SCC(=O)Nc3nccs3)c3c4c(sc3n2)COC(C)(C)C4)n1	none
Cc1cccc(NC(=O)c2nc[nH]c2C(=O)N2CCC(C)CC2)c1	D2 antag 39.0 (no result: Apoferritin bind)
COc1ccc(CC(=O)N/N=C/c2ccc(-c3ccc(F)cc3)o2)cc1OC	D2 ag-2 40
Brc1ccc(C=Nc2ccc(Nc3ccccc3)cc2)s1	D2 ag-1 inconclusive, D2 PAM-2 87
Cc1ccc(-n2c(SCC(=O)Nc3cccc(S(=O)(=O)NC4=NCCCCC4)c3)nc3ccccc3c2=O)cc1	none
CC(C(=O)Nc1cccnc1)c1ccc([N+](=O)[O-])cc1 (stereo unspecified)	none
Nc1ccn([C@H]2CC[C@@H](CO)O2)c(=O)n1	D2 antag 37.3!
Cc1cccc(C(=O)O/N=C(\N)Cc2ccc([N+](=O)[O-])cc2)c1	D2 ag-1 inconclusive, Apoferritin bind inconclusive, D2 PAM-2 148
O=C(C=C1CCN(c2ncc(C(F)(F)F)cc2Cl)CC1)NNC(=O)Nc1ccccc1	none
COc1ccccc1N1CCN(S(=O)(=O)c2cc3c(cc2C)NC(=O)CO3)CC1	none
OC(COc1ccc2c(c1)CCC2)CN1CCN(c2ccccc2F)CC1 (stereo unspecified)	none
O=C(Nc1nc(-c2ccccc2)cs1)c1ccco1	none
CC(C)CCC(CCN1CCOCC1)c1ccc2c(c1)OCO2 (stereo unspecified)	D2 antag 31
CCOc1ccc2nc(NCCNC(=O)C(C)C)c(C)cc2c1	none
Nc1ccc2oc(CCc3ccccc3)nc2c1	Apoferritin bind inconclusive, D2 antag 38, D2 PAM-2 inconclusive
COc1ccccc1C/C(N)=N/OC(=O)c1cccc([N+](=O)[O-])c1C	D2 ag-1 inconclusive, D2 PAM-2 136
O=C(Nc1ccccc1C(=O)O)c1cccc(S(=O)(=O)Nc2ccc(Br)cc2)c1	D2 PAM-2 inconclusive
Cc1cccc(C(=O)OCC(=O)N2CCCCCC2)c1	D2 antag 31 (no result: Apoferritin bind)
